# High-throughput results from PubChem.
# A selection: hits, their analogues and other compounds. The true share with any hit is near 1.6%.
# KCNQ2 inh: blocks the rat KCNQ2 potassium channel. actives 1.1% (n = 310,000). B-score at 10 µM. AID 2156. O88943. CHO-K1 KCNQ2, FluxOR thallium flux, 20 min; stronger effect = lower value;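 active means fluorescence ratio B-score at most minus 3 library SDs, with starting brightness B-score within 2 library SDs, cut at about -5.5 in these data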
# KCNQ2 enhance: potentiators of rat KCNQ2 potassium channel; O88943; actives 0.54% (n = 310,000); CHO-K1 KCNQ2, FluxOR thallium flux fluorescence; stronger effect = higher value; B-score at 10 µM;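 active means fluorescence ratio B-score at least 3 SD of library B-scores, with initial fluorescence B-score within 3 of them, cut at about 5.3 in these data; same plate scores as AID 2156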;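 further: B-score of peak minus minimum over baseline fluorescence ratio after K+ and Tl+ stimulus; positive B-score means potentiation of KCNQ2 with more thallium influx and brighter signal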
# Kir21 conf inh: confirmation of mouse Kir2.1 potassium channel inhibitors. Tl flux remaining, % of negative control (stronger effect = lower value), % at 10 µM. shares compounds with KCNQ2 enhance. AID 2032. actives 41% (n = 2,300). Kir2.1-expressing cells, FluxOR thallium flux fluorescence; stronger effect = lower value;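 active means Primary-screen hit whose thallium flux fell at least 3 control SD below untreated wells in both duplicates, with normal baseline fluorescence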;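 further: 0% = blank wells without stimulus and 100% = stimulated no-compound controls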
# HEK293 ctr: counter-screen for Kir2.1 inhibitors: effect in parental HEK293 cells; shares compounds with KCNQ2 enhance; FluxOR thallium flux fluorescence; 0% = unstimulated blank wells; FluxOR signal as % of negative control (100 = no effect), % at 10 µM; actives 19% (n = 2,300);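 active means dye signal at least 3 control SD above or below untreated wells in both duplicates, raw fluorescence within 3, either direction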;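 further: percent is based on the flux ratio of peak minus minimum fluorescence over baseline F0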
# CHO-K1 ctr: parental CHO-K1 activity in KCNQ2 potentiator counter-screen; activity increase over 3SD of controls, % at 10 µM; parental CHO-K1 cells, FluxOR thallium flux fluorescence; zero = vehicle mean+3SD, 100% = vehicle-minus-blank window; actives 43% (n = 1,200); AID 2282; shares compounds with KCNQ2 enhance;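 active means signal rise of at least 3 SD above the untreated control mean, in both duplicate wells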;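 further: counter screen of KCNQ2 potentiator hits so any rise reflects channel-independent effects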
# KCNQ1 pot spec: selectivity of KCNQ2 potentiators: effect on human KCNQ1 | CHO KCNQ1 stable, FluxOR thallium flux fluorescence; beyond 3SD, as % of vehicle-control signal | activation over 3SD threshold, % at 10 µM | actives 28% (n = 1,200) | AID 2283 | shares compounds with KCNQ2 enhance;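 active means fluorescence ratio rise of at least 3 SD of vehicle wells above their mean, in both replicate wells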;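 further: 0% = vehicle mean plus 3 SD and 100% = vehicle minus unstimulated blank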
# Target sequence (P51787 whole entry, looked up): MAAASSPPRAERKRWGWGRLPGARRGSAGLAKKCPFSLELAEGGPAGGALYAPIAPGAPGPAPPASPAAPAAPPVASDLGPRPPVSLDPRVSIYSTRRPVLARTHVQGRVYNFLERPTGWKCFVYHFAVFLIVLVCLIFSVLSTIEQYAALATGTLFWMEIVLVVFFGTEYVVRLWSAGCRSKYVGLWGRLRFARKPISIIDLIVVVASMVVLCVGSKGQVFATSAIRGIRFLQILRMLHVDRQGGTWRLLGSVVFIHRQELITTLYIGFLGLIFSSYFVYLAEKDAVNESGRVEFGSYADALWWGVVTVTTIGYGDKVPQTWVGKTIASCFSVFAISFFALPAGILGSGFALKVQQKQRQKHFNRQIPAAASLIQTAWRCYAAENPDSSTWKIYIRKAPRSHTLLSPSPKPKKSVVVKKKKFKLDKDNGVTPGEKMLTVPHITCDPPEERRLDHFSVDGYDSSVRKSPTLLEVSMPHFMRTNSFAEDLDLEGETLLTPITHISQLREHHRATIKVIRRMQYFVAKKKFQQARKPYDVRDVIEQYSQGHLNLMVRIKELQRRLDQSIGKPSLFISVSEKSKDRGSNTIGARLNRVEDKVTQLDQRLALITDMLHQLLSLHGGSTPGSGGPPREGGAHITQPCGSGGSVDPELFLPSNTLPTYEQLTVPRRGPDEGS
# KCNQ2 pot conf: rat KCNQ2 channel potentiator confirmation | shares compounds with KCNQ2 enhance | CHO-KCNQ2 cells, FluxOR thallium flux fluorescence | potentiation, less the hit threshold, % at 10 µM | actives 68% (n = 1,200) | AID 2287;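 active means fluorescence ratio rising 3 SD or more over the vehicle control mean in both replicates, plus primary screen hit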;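 further: peak minus minimum thallium fluorescence divided by baseline after K/Tl stimulus; 0% = vehicle mean plus 3 SD and 100% = vehicle minus unstimulated blank difference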
# Kir2-1 sel: tests whether KCNQ2 potentiators also affect mouse Kir2.1; shares compounds with KCNQ2 enhance; HEK293 Kir2.1, FluxOR thallium flux fluorescence; activity over 3SD threshold, % at 10 µM; actives 2% (n = 1,200);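 active means fluorescence ratio rise of at least 3 SD above the vehicle-control mean, seen in both replicates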;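 further: 0% = vehicle mean plus 3 SD and 100% = vehicle minus no-stimulus blank window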
# KCNQ2 W236L MoA: KCNQ2 potentiators acting on retigabine-insensitive rat KCNQ2 W236L mutant; shares compounds with KCNQ2 enhance; CHO KCNQ2-W236L, automated patch clamp current; AID 2558; actives 10% (n = 940); current increase over 3SD of negative controls (%), stronger effect = higher value, % at 25 µM;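 active means current increase at least 3 SD of the untreated controls above them in both duplicate recordings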
# An asterisk follows results filed as active; i = inactive; · = no result given.
SMILES,KCNQ2 inh,KCNQ2 enhance,Kir21 conf inh,HEK293 ctr,others
Cc1ccc(C(=O)N2CCC3(CC2)Oc2ccc(Cl)cc2C(=O)C32CC(c3cccnc3)=NO2)s1 (stereo unspecified),i,·,·,·,
Oc1c(Br)cc(Br)cc1/C=N/c1nc2c(s1)CCCC2,i,8.7*,i,i,CHO-K1 ctr=47.9*;KCNQ1 pot spec=-5.8;KCNQ2 pot conf=26.5*;Kir2-1 sel=-46.1;KCNQ2 W236L MoA=4.4%*
COc1ccccc1C(=O)N/C(=C\c1cn(C)c2ccccc12)C(=O)N1CCOCC1,i,·,·,·,
CCc1cc2c(=O)n(CCC(C)C)c(=S)[nH]c2s1,i,17.1*,i,371.0%*,CHO-K1 ctr=14.1*;KCNQ1 pot spec=-4.7;KCNQ2 pot conf=57.3*;Kir2-1 sel=-4.7;KCNQ2 W236L MoA=i
CN(Cc1ccccc1)C(=O)NC1CCCCC1,i,·,·,·,
Cc1nn(-c2ccccc2)c(C)c1N,i,1.09,·,·,
O=[N+]([O-])c1c(Nc2ccccc2O)cc(Cl)c2nonc12,-15.9*,-15.9,71.0%*,46.0%*,
O=C(NCc1ccncc1)/C(=C/c1cccc([N+](=O)[O-])c1)NC(=O)c1ccccc1,i,·,·,·,
Cc1[nH]c(-c2ccccn2)nc(=S)c1Cl,i,11.1*,i,298.5%*,CHO-K1 ctr=-8.9;KCNQ1 pot spec=-7.2;KCNQ2 pot conf=42.5*;Kir2-1 sel=-18.4;KCNQ2 W236L MoA=i
CC1CN(c2ccccc2)CCN1C(=O)c1cc(COc2c(F)cccc2F)on1 (stereo unspecified),i,1.3,·,·,
O=S(=O)(NCc1ccc(Cl)cc1)c1cccc2cccnc12,i,0.01,·,·,
COC(=O)c1ccc(C(=O)OC)c(NC(=O)CCc2ccc(C)o2)c1,i,0.33,·,·,
CCNC(=O)CSc1nnc(-c2cccc(S(=O)(=O)N(CC)CC)c2)n1CCc1ccccc1,i,·,·,·,
Cc1nc2ccc(NC(=O)c3cccc(S(=O)(=O)N(C)c4ccccc4)c3)cc2s1,i,·,·,·,
CC(C)CCNC(=O)C1CCN(S(=O)(=O)c2ccc3c(c2)CC(C)N3C(=O)C2CCC2)CC1 (stereo unspecified),i,0.37,·,·,
Cc1onc(-c2ccccc2Cl)c1C(=O)NCC(=O)O,i,0.01,·,·,
Cc1cc(-c2csc3nc[nH]c(=S)c23)cc(C)c1C,i,14.7*,i,262.5%*,CHO-K1 ctr=-8.9;KCNQ1 pot spec=-16.7;KCNQ2 pot conf=36.0*;Kir2-1 sel=-19.6;KCNQ2 W236L MoA=i
Cc1ccc(C(=O)C(OC(=O)CN2C(=O)c3ccccc3C2=O)c2ccccc2)cc1C (stereo unspecified),i,7.48*,i,i,CHO-K1 ctr=-18.6;KCNQ1 pot spec=-17.6;KCNQ2 pot conf=-2.3;Kir2-1 sel=-20.1;KCNQ2 W236L MoA=i
Cc1[nH]n(-c2ccccc2)c(=O)c1C(C[N+](=O)[O-])c1ccc(Br)cc1 (stereo unspecified),i,·,·,·,
CC(NC(=O)Nc1ccc([N+](=O)[O-])cc1)C(c1cccs1)N1CCCC1 (stereo unspecified),i,0.84,·,·,
CCN(Cc1ccccc1)C(c1ccccn1)c1nnnn1C(C)(C)CC (stereo unspecified),i,·,·,·,
O=C(CN(Cc1ccccc1)S(=O)(=O)c1ccc(F)cc1)NCCC1=CCCCC1,i,·,·,·,
COC(=O)c1ccc(N2CCCCC2)c(N)c1,i,·,·,·,
COc1cc(/C=C/c2ccc3cccc(O)c3n2)ccc1O,i,16.7*,i,141.5%*,CHO-K1 ctr=7.5*;KCNQ1 pot spec=35.1*;KCNQ2 pot conf=12.3*;Kir2-1 sel=-36.9;KCNQ2 W236L MoA=i
CC(=O)Nc1ccc(CN2CCCC(C(=O)c3cccc(C(F)(F)F)c3)C2)cc1 (stereo unspecified),i,·,·,·,
SMILES,KCNQ2 inh,KCNQ2 enhance,Kir21 conf inh,HEK293 ctr,others
CC(C)c1nc2sc3c(=O)[nH]c(=S)[nH]c3c2c2c1CCCC2,i,8.97*,i,132.5%*,CHO-K1 ctr=-18.2;KCNQ1 pot spec=-7.9;KCNQ2 pot conf=-15.8;Kir2-1 sel=-30.1
O=C(Cc1n[nH]c(=O)c2ccccc12)NC(c1ccccc1)c1ccccc1,i,0.61,·,·,
COc1cccc(-c2nnc(Nc3nc4c(F)cccc4s3)o2)c1,i,9.74*,i,234.5%*,CHO-K1 ctr=-7.0;KCNQ1 pot spec=36.6*;KCNQ2 pot conf=28.7*;Kir2-1 sel=-21.6;KCNQ2 W236L MoA=i
O=C(NCCCCc1ccccc1)Nc1cccc(F)c1,i,13.1*,i,i,CHO-K1 ctr=-1.8;KCNQ1 pot spec=-19.5;KCNQ2 pot conf=27.2*;Kir2-1 sel=-40.4;KCNQ2 W236L MoA=i
CCCc1nc(SCC(=O)N2CCC(C)CC2)c2c(=O)n(C)c(=O)n(C)c2n1,i,24.9*,i,i,CHO-K1 ctr=-8.5;KCNQ1 pot spec=-18.4;KCNQ2 pot conf=141.2*;Kir2-1 sel=-39.4;KCNQ2 W236L MoA=i
COCCNc1c(-c2ccc(OC)cc2)nc2ccc(Cl)cn12,i,·,·,·,
CCOC(=O)c1sc(NC(=O)CSC(=S)N2CCN(C)CC2)nc1C,i,·,·,·,
CC(C)(C)[C@H]1C=C(C(N)=O)O[C@@H](OCc2ccc(CO)cc2)C1,i,0.73,·,·,
O=[N+]([O-])c1ccc(-c2n(-c3ccccn3)c3ccccc3[n+]2-c2ccccn2)cc1,i,·,·,·,
CC1(C)Nc2ccc(O)cc2-c2c1ssc2=S,i,·,40.0%*,i,
O=C(Nc1ccc2c(c1)OCCO2)c1cc2sccc2n1Cc1ccccc1,i,·,·,·,
CC(C)Cc1ccc(C(C)C(N)=NCCc2ccccc2)cc1 (stereo unspecified),i,·,i,i,
CC1=CCC2C(=O)N(c3cccc(C(=O)Nc4ccccc4Cl)c3)C(=O)C2C1 (stereo unspecified),i,·,·,·,
COc1cccc2sc(Nc3nnc(-c4ccccc4Cl)o3)nc12,i,21.4*,i,379.0%*,CHO-K1 ctr=-4.9;KCNQ1 pot spec=-6.4;KCNQ2 pot conf=38.1*;Kir2-1 sel=-21.4;KCNQ2 W236L MoA=i
CSc1scc2c1-c1nc(SCC(=O)C(C)(C)C)ncc1CC2,i,6.68*,i,i,CHO-K1 ctr=-10.9;KCNQ1 pot spec=61.0*;KCNQ2 pot conf=2.8*;Kir2-1 sel=-37.2;KCNQ2 W236L MoA=i
O=C(NNC(=S)NC(=O)c1ccc(Br)cc1)c1cccc([N+](=O)[O-])c1,i,7.62*,i,i,CHO-K1 ctr=-5.0;KCNQ1 pot spec=-14.6;KCNQ2 pot conf=-34.7;Kir2-1 sel=-37.5
C=CCOC(=O)C1=C[C@@H](c2ccc3c(c2)OCO3)C[C@@H](OCc2ccc(CO)cc2)O1,i,·,·,·,
COc1ccc(CNc2ncc(-c3ccccc3)n2C)c(OC)c1OC,i,0.9,·,·,
O=C(NC(=S)Nc1ccccn1)c1cc(-c2ccccc2)nc2ccccc12,i,1.68,·,·,
Cc1ccc(NC(=O)CN2C(=O)NC3(CCCc4ccccc43)C2=O)cc1S(=O)(=O)N1CCOCC1 (stereo unspecified),i,·,·,·,
O=C(Nc1ccccc1)Nc1cnccn1,i,·,·,·,
COc1ccc(Br)cc1/C(C)=N/NC1=NCCN1,i,0.2,·,·,
COc1cc(CNCc2ccccc2)cc(Cl)c1OC,i,0.24,·,·,
COc1ccc(C(C(=O)NC(C)(C)C)N(C(=O)CCC(=O)Nc2cc(C)on2)c2cccc(F)c2)cc1 (stereo unspecified),i,5.56*,i,i,CHO-K1 ctr=-20.6;KCNQ1 pot spec=-5.8;KCNQ2 pot conf=-27.1;Kir2-1 sel=-30.1
